Screens: PubChem, National Center for Advancing Translational Sciences (NCATS)
IMPase inh – IMPase inhibition in cells. P97697. CHO-M1 cells, IP1 accumulation, HTRF TR-FRET ratio. inhibition (IP1 accumulation), % at 46.1 µM. 120,000 tested, under 10 active. AID 901; active = well fitted curve in the direction sought with a large enough effect in the signal ratio, not every such curve was filed as active; inconclusive = small, poorly fitted or top-dose-only effect, or a change in a side signal; inactive = no such curve, though single readings can be large or run the other way; the % refers to the signal ratio;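 also: cells stimulated with carbachol in lithium chloride buffer; plate controls were DMSO basal wells for no effect and reference inhibitor wells for full effect; higher means more IMPase inhibition seen as more IP1 and lower FRET ratio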
Target sequence (P97697 whole entry, looked up): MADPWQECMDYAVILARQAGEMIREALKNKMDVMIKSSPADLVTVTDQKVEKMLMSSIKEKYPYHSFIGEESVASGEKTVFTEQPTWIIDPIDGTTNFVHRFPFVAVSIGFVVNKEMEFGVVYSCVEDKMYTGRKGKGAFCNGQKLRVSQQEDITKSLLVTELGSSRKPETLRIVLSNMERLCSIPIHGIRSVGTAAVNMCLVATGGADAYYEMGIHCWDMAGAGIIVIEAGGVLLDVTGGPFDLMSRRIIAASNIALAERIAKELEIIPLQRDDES
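In this qHTS, compounds (final up to 46 uM) act on CHO-M1 cells that are then activated through the M1 receptor with carbachol, in pH 7.4 buffer containing 50 mM LiCl, for 30 min. IP1 accumulation is quantified by the IP-One immunoassay.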
ALDH1A1 block – blocks purified human ALDH1A1 activity; AID 1030; 7.3% of 220,000 active; Potency, µM (top dose mostly 75.3 µM), inactives show top-dose activity, negative = inhibition, most hits filed as inhibitors; P00352; Purified ALDH1A1, NADH fluorescence, propionaldehyde substrate;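 also: potency is read from the fitted curve at half-maximal effect; plate controls were no enzyme wells and a reference inhibitor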
IMPase Li cell – cell-permeable IMPase inhibitors with lithium potentiation | CHO-M1 cells, IP1 TR-FRET (IP-One), carbachol + lithium | Potency, µM (doses to about 59.4 µM), for inactives: top-dose activity, negative = IMPase inhibition, usual class: inhibitors | 0.35% of 210,000 active; active = well fitted inhibition curve with a large enough effect; inconclusive = small, poorly fitted or top-dose-only effect; inactive = no such curve, though single readings can be large or run the other way;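 also: IP1 builds up when IMPase is blocked and the TR-FRET signal falls; potency is read from the fitted curve at half-maximal effect; plate controls were basal vehicle for no effect and high inhibitor control for full effect; nearly all actives have a fitted effect of over 50% in size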
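Readout is a homogeneous TR-FRET IP1 immunoassay (Ex 320, Em 665 and 620), where raised cytosolic IP1 lowers signal. Cells were CHO-M1 treated 30 min at 37C with test compounds plus a little lithium; AC50 values came from Hill-equation fitting.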
PNC assembly inh – blocks assembly of the perinucleolar compartment; PC3M PTB-GFP, PNC prevalence imaging, 16 h; active compounds read low; activity change (PNC), negative = inhibition, % at 10 µM; 3.1% of 140,000 active; AID 2417;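 active = readout at or below -70, meaning at least 70% loss of cells showing the perinucleolar compartment, a nuclear body marking cancer cells; inconclusive = readout between -30 and a set limit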;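 also: plate controls were DMSO wells for no effect and camptothecin positive control wells for full effect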
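Read-out is percentage of cells bearing a perinucleolar compartment, from automated 20x imaging of fixed, Hoechst-stained PC3M PTB-GFP cells. Cells were seeded 4 h, then exposed 16 h to compound (23 nl of library stock) in duplicate plates.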
HPGD block – HPGD (human) dehydrogenase inhibition | purified HPGD, NADH fluorescence kinetic, PGE2 substrate | Potency, µM, for the others: top-dose activity change, negative = inhibition, usual class: inhibitors | 4.3% of 150,000 active | P15428 | AID 894; also: potency is read from the fitted curve at half-maximal effect
Target sequence (P15428 whole entry, looked up): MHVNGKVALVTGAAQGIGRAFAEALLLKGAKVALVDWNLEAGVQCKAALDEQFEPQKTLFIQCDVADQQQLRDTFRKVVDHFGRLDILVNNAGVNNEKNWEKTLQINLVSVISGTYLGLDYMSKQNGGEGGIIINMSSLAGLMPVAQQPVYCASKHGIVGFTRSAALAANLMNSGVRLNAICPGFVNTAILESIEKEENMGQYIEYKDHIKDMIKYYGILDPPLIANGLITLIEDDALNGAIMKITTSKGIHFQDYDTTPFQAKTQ
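20 nM HPGD preincubated 15 min at room temperature with compound in 50 mM Tris-HCl pH 8, 0.01% Tween 20. Started with 1 mM NAD+ and 30 uM prostaglandin E2; NADH fluorescence (360/450 nm) read 5 times over 30-s intervals, last minus first.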
Numbers without * were called inactive; [ ] = remark or other dose. This is a sample that favours compounds with a hit; in the whole collection about 11% have one here. Unless noted, calls follow the shape of the dose curve; as a rule, active = well fitted inhibition curve with a large enough effect (not every such curve was filed as active); inconclusive = small, poorly fitted or top-dose-only effect, or another doubt; inactive = no such curve, though single readings can be large or run the other way. Unless noted, % is scaled to controls: 0 for no effect and ±100 for the full control effect.

For COc1ccc(N2C(=O)C3CCCN3C2c2ccccc2OC)cc1 (stereo not given) the results were IMPase inh 6, ALDH1A1 block inconclusive, IMPase Li cell -14%[38.3 µM], PNC assembly inh inconclusive and HPGD block -14%.
For CCOc1ccc(NC(=O)CSC(N)=O)cc1 the results were IMPase inh -12, ALDH1A1 block 2µM*, IMPase Li cell -10%[38.3 µM], PNC assembly inh 24 and HPGD block -16%.
Screening COc1cc(S(=O)(=O)N2CCN(Cc3ccc4c(c3)OCO4)CC2)c(C)cc1C returned IMPase inh 1, ALDH1A1 block 3%, IMPase Li cell 11%, PNC assembly inh -119* and HPGD block -11%.
For C[C@@]1(CCOCc2ccccc2)NC(=O)NC1=O the results were ALDH1A1 block 17%[13.5 µM], IMPase Li cell 5% and HPGD block -3%.
O=C(NCc1ccc2c(c1)OCO2)c1cc(-c2ccccn2)nc2ccccc12 was read as ALDH1A1 block 1.3µM* and IMPase Li cell 10%.
Screening O=C1/C(=C/c2ccccc2)CCCc2ccccc21 returned IMPase inh 9, ALDH1A1 block -9%, IMPase Li cell -3%, PNC assembly inh 23 and HPGD block -1%.
CCOC(=O)CC(=O)CSc1ccc2nnc(-c3ccc(C)cc3)n2n1 was read as IMPase inh -3, ALDH1A1 block -10%, IMPase Li cell -8%[38.3 µM], PNC assembly inh -14 and HPGD block 13µM*.
For COCCNC(=O)COc1ccc(OCCNC[C@H](O)COc2ccccc2)cc1 the results were ALDH1A1 block 2% and IMPase Li cell -1%.
For O=S(=O)(Cc1ccccc1)N1CCCC1 the results were IMPase inh -5, ALDH1A1 block 3%, IMPase Li cell -26%[38.3 µM], PNC assembly inh -100* and HPGD block -14%.
`COc1cc(/C=N/NC(=O)Cc2cccs2)c([N+](=O)[O-])cc1OC` gave ALDH1A1 block inconclusive, IMPase Li cell -10%, PNC assembly inh 55 and HPGD block -12%.
COc1ccc(NC(=S)NNc2ccc([N+](=O)[O-])cc2S(=O)(=O)Nc2ccc(C)cc2C)cc1 was read as ALDH1A1 block 4µM*, IMPase Li cell 3%, PNC assembly inh inconclusive and HPGD block 14µM*.
For COc1ccc(N2CSC3=C(C#N)C(c4cc(OC)ccc4OC)CC(=O)N3C2)c(OC)c1 (stereo not given) the results were IMPase inh -1, ALDH1A1 block 8.9µM*, IMPase Li cell 10%[38.3 µM], PNC assembly inh 1 and HPGD block 7.9µM*.
For COc1ccc(C(=O)CSc2nnc(CN3CCCC3)n2-c2ccc(F)cc2)c(OC)c1 the results were ALDH1A1 block inconclusive, IMPase Li cell 7%, PNC assembly inh 30 and HPGD block -1%.
COc1ccc(-c2c(C(C)=O)c(C)nc3sc4c(=O)[nH]nnc4c23)cc1 was read as ALDH1A1 block inconclusive, IMPase Li cell -4%, PNC assembly inh 26 and HPGD block 18µM*.
`CCOc1ccc(NC(=O)CN2CCN(CC(=O)Nc3ccc4c(c3)OCO4)CC2)cc1` gave IMPase inh -8, ALDH1A1 block inconclusive, IMPase Li cell 6%[38.3 µM], PNC assembly inh inconclusive and HPGD block -7%.
CC1CCc2c(sc3nc(CN4CCOCC4)nc(N4CCc5ccccc5C4)c23)C1 (stereo not given) was read as IMPase inh 4, ALDH1A1 block inconclusive, IMPase Li cell 6%, PNC assembly inh 8 and HPGD block -3%.
Screening CCOC(=O)C1CCCN(Cc2cc(Br)c(OC)cc2OC)C1 (stereo not given) returned IMPase inh 6, ALDH1A1 block inconclusive, IMPase Li cell 9%[38.3 µM], PNC assembly inh inconclusive and HPGD block -5%.
CC(C)CC(NC(=O)C(CO)NC(=O)C1CCC(=O)N1)C(N)=O (stereo not given) was read as ALDH1A1 block 10% and IMPase Li cell 8%.
COc1cc(C2NC(=O)NC(c3ccccc3)=C2C(C)=O)ccc1OCC(=O)O (stereo not given) was read as IMPase inh -8, ALDH1A1 block 5%, IMPase Li cell -7%[38.3 µM], PNC assembly inh 57 and HPGD block 1%.
`Cn1c(SCC(=O)c2ccccc2)nnc1-c1cnccn1` gave IMPase inh 1, ALDH1A1 block 20µM*, IMPase Li cell -13%[38.3 µM], PNC assembly inh inconclusive and HPGD block -21%.
For CN(C[C@@H](Cc1cccc2ccccc12)N(C[C@H](Cc1ccccc1)N(CCc1ccccc1)N=O)N=O)N=O the results were ALDH1A1 block 5% and IMPase Li cell -11%.
C[C@H]1COC(=O)[C@H]2CCCN2C(=O)[C@@H](C)COC(=O)[C@H](Cc2ccccc2)NC1=O was read as ALDH1A1 block 3%[13.5 µM].
`O=C(O)C1CC=CCC1C(=O)Nc1ccccc1` (stereo not given) gave IMPase inh 4, ALDH1A1 block -11%, IMPase Li cell 29%[38.3 µM], PNC assembly inh -20 and HPGD block 0%.
Screening CC(C)(C)NC(=O)CSc1nnc(NC(=O)CCn2cnc3ccccc3c2=O)s1 returned IMPase inh -2, ALDH1A1 block 15%, IMPase Li cell 1%[38.3 µM], PNC assembly inh -122* and HPGD block -18%.
Screening Clc1ccc(C[n+]2csc3ccccc32)cc1 returned ALDH1A1 block 2.8µM*, IMPase Li cell -3%, PNC assembly inh 21 and HPGD block 16µM*.
`O=C(CCl)c1ccc2[nH]c(=O)oc2c1` gave ALDH1A1 block 0.28µM*.
Screening Cn1c(=O)c2c(nc(Cc3ccccc3)n2CC(=O)O)n(C)c1=O returned ALDH1A1 block 6%[13.5 µM], IMPase Li cell -6% and HPGD block -5%.
O=C(NCCCN1CCOCC1)c1cc(C(=O)C2CCCCC2)c[nH]1 was read as ALDH1A1 block 25µM* and IMPase Li cell -2%.
For COC(=O)C1=C(C(=O)c2ccccc2)C(c2ccccc2)n2nnnc2N1 (stereo not given) the results were ALDH1A1 block 28µM* and IMPase Li cell 1%.
COc1ccc(-c2cc(=O)c3c(O)cc(O[C@H]4OC(COC5OC(C)C(O)C(O)[C@H]5O)C(O)C(O)C4O)cc3o2)cc1O (stereo not given in full) was read as ALDH1A1 block inconclusive, IMPase Li cell -3% and HPGD block -19%.
For O=C(Nc1cccc(NC(=O)C2CC3CCCC(C2)C3=O)n1)C1CC2CCCC(C1)C2=O (stereo not given) the results were IMPase inh -3, ALDH1A1 block -10%, IMPase Li cell -1%, PNC assembly inh inconclusive and HPGD block 7%.
For COC(=O)N1[C@H](C)C=C[C@]1(Cc1ccccc1)C(=O)NCc1ccc(N(C)C)cc1 the results were ALDH1A1 block 8.9µM*, IMPase Li cell -2% and HPGD block -14%.
Screening CCOC(=O)c1oc2cc(O)c(CC)cc2c(=O)c1-c1ccc2c(c1)OCCO2 returned IMPase inh 2, ALDH1A1 block inconclusive, IMPase Li cell 40%[38.3 µM], PNC assembly inh 36 and HPGD block -18%.
For FC(F)(F)c1ccccc1C1C2=C(Nc3ncnn31)c1ccccc1CCC2 (stereo not given) the results were IMPase inh 2, ALDH1A1 block inconclusive, IMPase Li cell 19%[38.3 µM], PNC assembly inh 13 and HPGD block -7%.
COC(=O)Cc1ccc(NC(=S)Nc2cccc(C)n2)cc1 was read as ALDH1A1 block 14% and IMPase Li cell 15%.
